Measurements taken from PubChem BioAssay (NCI).
“And” between values parts separate entries of the source, which are not always exact repeats. Identical values can stand only once. The panel holds about 83,000 compounds, 20% with a hit somewhere; the sample as a whole holds those more often.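 Note: values are percent growth. 100 is the growth of untreated cells, values between 100 and 0 indicate rising inhibition; between -100 and 0 indicates cell death.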 The source made the active and inactive calls. How the source made its calls: active means growth percent below 10; inactive means the rest.

Each compound was assayed on MDA-MB-468 breast (assay: NCI-60 one-dose screen, 48 h (100 = growth as untreated, 0 = no growth, -100 = all killed)). Conditions: 10 µM unless noted.
In the case of `CCn1c(SCC(=O)c2ccc(Br)cc2)nnc1-c1cc2c([nH]c3ccccc32)c(-c2cccc(O)c2)n1`, the growth is reported as 83.9% (inactive).
With `COc1ccc2c(c1)c(CC(=O)NCCOCCOCC(=O)Nc1ccc(OC)c(C(N)=O)c1O)c(C)n2C(=O)c1ccc(Cl)cc1` the growth was 88.6% (inactive).
With `COc1cc(/C=C2\SC(N3CCCCC3)=NC2=O)ccc1OCCCCCCOc1ccc(/C=C2\SC(N3CCCCC3)=NC2=O)cc1OC` the growth was 7.38% (active).
With `O=C(/C=C/c1cccc(F)c1)c1cccc(OCCCCOc2cccc(C(=O)/C=C/c3cccc(F)c3)c2)c1` the growth was 87.2% (inactive).
`COc1ccc(-c2nc3cc(Cl)c(Cl)cc3n2CC(=O)N=Nc2c(O)[nH]c3ccc(Br)cc23)cc1` was tested, and the growth was -71% (active).
With `Nc1cc(-c2c[nH]c3ccccc23)nc2cc(-c3c[nH]c4ccccc34)nn12` the growth was 52.1% (inactive).
For `Nc1ccc(C2=NN(C(=O)c3cc(-c4ccc(Cl)cc4)nc4ccccc34)C(c3ccccc3)C2)cc1` (stereo not given), the growth was 7.91% (active).
In the case of `C=C1N(C)c2ccc(Cl)cc2C1(C)C`, the growth is reported as 5.23% (active).
In the case of `Cc1ccc(N2C(=O)c3cccc4c(N)c(S(=O)(=O)O)cc(c34)C2=O)cc1`, the growth is reported as 113% (inactive).
In the case of `CCCNC(=O)Oc1ccc(/C(=C(/C)Cc2ccc(OC)cc2)c2ccc(OCCCN(C)C)cc2)cc1`, the growth is reported as 73.6% (inactive).
For `COC(=O)c1c2c(c(C)[n+]([O-])c1C)C(=O)C(NCc1ccc(F)c(F)c1)=CC2=O`, the growth was -26.1% (active).
With `O=C(Nc1cccc(-n2cc(-c3ccncc3)c(-c3ccc(Cl)c(O)c3)n2)c1)Nc1ccc(Cl)c(C(F)(F)F)c1` the growth was -49.5% (active).
In the case of `Cc1ccc(Cc2c(C=O)nc(N)[nH]c2=O)c2ccccc12`, the growth is reported as 106% (inactive).
With `O=C(/C=C/c1ccco1)c1ccccc1O` the growth was 60.7% (inactive).
With `O=C(/C=C/c1cccc(Br)c1)c1ccccc1` the growth was 84.9% (inactive).
In the case of `O=C1/C(=C/c2ccc(O)c(O)c2)COc2ccc(-c3ccccc3)cc21`, the growth is reported as 6.16% (active).
In the case of `CCCCCCN1CSC(=S)N(CCCCCC)C1`, the growth is reported as 89% (inactive).
With `Cc1ccc(NCCN(C)C)c2c(=O)c3ccccc3sc12` the growth was 26% (inactive).
For `NC(=O)c1cc2c3ccccc3ccn2c1-c1ccccc1`, the growth was 17.5% (inactive).
`N#Cc1c(-c2ccccc2)nc2c(c(-c3ccccc3)nn2-c2ccccc2)c1-c1ccc(N2CCCCC2)cc1` was tested, and the growth was 93.7% (inactive).
In the case of `COc1ccc2cc(C(C)C(=O)Nc3ccc(-c4n[nH]c(=S)n4C4CCCCC4)cc3)ccc2c1` (stereo not given), the growth is reported as 111% (inactive).
For `Nc1n[nH]c2cccc(C#Cc3cccc(C(=O)Nc4cc(C(F)(F)F)cc(C(F)(F)F)c4)c3)c12`, the growth was 87.5% (inactive).
With `O=C(CSSCC(=O)c1ccc(Cl)cc1)c1ccc(Cl)cc1` the growth was 74.8% (inactive).
For `COc1cc(/C=C2\CCCC3=C2N=C2SC(C)=CN2C3c2cc(OC)c(OC)c(OC)c2)cc(OC)c1OC` (stereo not given), the growth was -20.7% (active).
With `Cc1ccc2nc(-c3ccc(C(=O)N/N=C/c4ccc([N+](=O)[O-])cc4)cc3)[nH]c2c1` the growth was 113% (inactive).
In the case of `COC(=O)c1c2c(c(C)[n+]([O-])c1C)C(=O)C=CC2=O`, the growth is reported as -33% (active).
With `CCn1c(CN2CCN(Cc3ccccc3)CC2)nc2cc(NC(=O)c3cccs3)ccc21` the growth was -86.6% (active).
`CCOC(=O)C1=C(C)N=C2Sc3ccccc3N2C1c1ccccc1` (stereo not given) was tested, and the growth was 74.8% (inactive).
With `CCOC(=O)/C(C#N)=C(\C)CCc1ccccc1` the growth was 76.5% (inactive).
In the case of `CC1(C)CC[C@]23CC[C@]4(C)[C@H](CC[C@@H]5[C@@]6(C)C/C(=C/c7cccnc7)C(=O)C(C)(C)[C@@H]6CC[C@]54C)[C@H]2[C@H]1OC3=O`, the growth is reported as 56.9% [100 µM] (inactive).
For `CCN(CC)CCCC(C)Nc1ccnc2ccc(Oc3ccccc3)cc12` (stereo not given), the growth was 54.7% (inactive).
With `COc1ccc(N(c2nc(-c3ccc([N+](=O)[O-])cc3)cs2)C(C)C)cc1` the growth was 20.4% (inactive).
With `C=CCCCCOc1ccccc1-c1cnc(OCCCCC=C)n1C` the growth was 25.5% (inactive).
`CCc1cccc(NC(=O)CNc2cc(S(=O)(=O)N(C)C)cc(C)c2C)c1` was tested, and the growth was 87.3% (inactive).
In the case of `COc1ccc2c(O)c(/C=C3\N=Nc4nc(C)ccc43)oc2c1CC1CCNCC1`, the growth is reported as 0.98% (active).
For `Nc1cccc(C(=O)Nc2ccc3c(O)c(N=Nc4ccc(N=Nc5ccc(S(=O)(=O)O)cc5)cc4)c(S(=O)(=O)O)cc3c2)c1`, the growth was 113% (inactive).
With `CN(C)CC1(C)Cc2ccsc2C1O` (stereo not given) the growth was 104% (inactive) and 109% (inactive).
`O=C1c2ccccc2-c2cn(Cc3ccccc3)c3cccc(c23)C1c1cccnc1` (stereo not given) was tested, and the growth was 27.9% (inactive).
In the case of `CC1(C)CC(O)CCCCCCOc2c(CN)cccc2NC(=O)c2nc(cnc2N)-c2ccc(cc2)S1(=O)=O` (stereo not given), the growth is reported as 6.87% (active).
For `CC(C)CCN(CCC(C)C)CC(=O)Nc1ccc(S(=O)(=O)c2ccc(NC(=O)CN(CCC(C)C)CCC(C)C)cc2)cc1`, the growth was 46.5% (inactive).
